Screening data from PubChem.
In the library only some 7% were active in any assay of this set; here they are far more common.
PI5P4Ka inh = PI5P4K alpha (human) kinase inhibition; P48426; PI5P4Kalpha enzyme, ADP-Glo luminescence, 60 min; hits give low values; max response, %; 330,000 tested, 1.2% active; AID 652105; active means max response of -50% or lower; inconclusive means between -30% and -50%; inactive means -30% or higher; further: value at the top dose of about 77 µM; on the % scale 0 is the no-effect control and ±100 the full control effect
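Enzyme plus substrate dispensed, test compounds pinned in, then ATP (5 microM final) added. After 60 min at RT, ADP-Glo reagent 1 for 45 min and reagent 2 for 30 min preceded luminescence imaging.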
JMJD2A Tudor inh = blocks the human JMJD2A Tudor domain; AID 504339; O75164; AlphaScreen JMJD2A-Tudor / H3K4me3 peptide binding; 390,000 tested, 4.4% active; Potency, µM (series often up to 114 µM), inactives show top-dose activity change, negative = inhibition, usual class: inhibitors; further: potency means the concentration at half of the fitted maximal effect; on the % scale 0 is the no-effect control and ±100 the full control effect; nearly all actives have a fitted effect of over 50% in size
BAZ2B block = BAZ2B (human) inhibition. Q9UIF8. AlphaScreen BAZ2B-H3K14Ac peptide displacement. Potency, µM (series often up to 114 µM), for the others: at the top dose activity change, negative = inhibition, usual class: inhibitors. 360,000 tested, 4.4% active; further: potency means the concentration at half of the fitted maximal effect; on the % scale 0 is the no-effect control and ±100 the full control effect; nearly all actives have a fitted effect of over 60% in size
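Inhibition is scored as reduced AlphaScreen emission. The BAZ2B/b-H3(5-23)K14Ac complex (50 nM each) in PBS pH 7.4, 0.01% Tween-20 meets compound (up to 110 uM) for 30 min at RT before bead addition.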
PLK1 PBD inh = PLK1 (human) polo-box domain binding inhibition; P53350; Plk1 PBD binding of FITC phosphopeptide, fluorescence polarization; Potency, µM, for inactives: max response, negative = inhibition, most hits filed as inhibitors; 360,000 tested, 2.8% active; AID 720504; further: potency means the concentration at half of the fitted maximal effect; series mostly up to about 57 µM; on the % scale 0 is the no-effect control and ±100 the full control effect; nearly all actives have a fitted effect of over 65% in size
KAT2A inh = blocks human GCN5L2 histone acetyltransferase; Potency, µM (top dose mostly 58.9 µM), without a hit: at the top dose activity change, negative = inhibition, usual class: inhibitors; Q92830; GCN5L2 HAT assay, ThioGlo1 CoA-SH fluorescence; AID 504327; 390,000 tested, 0.21% active; further: potency means the concentration at half of the fitted maximal effect; on the % scale 0 is the no-effect control and ±100 the full control effect
Target sequence (Q92830 whole entry, looked up): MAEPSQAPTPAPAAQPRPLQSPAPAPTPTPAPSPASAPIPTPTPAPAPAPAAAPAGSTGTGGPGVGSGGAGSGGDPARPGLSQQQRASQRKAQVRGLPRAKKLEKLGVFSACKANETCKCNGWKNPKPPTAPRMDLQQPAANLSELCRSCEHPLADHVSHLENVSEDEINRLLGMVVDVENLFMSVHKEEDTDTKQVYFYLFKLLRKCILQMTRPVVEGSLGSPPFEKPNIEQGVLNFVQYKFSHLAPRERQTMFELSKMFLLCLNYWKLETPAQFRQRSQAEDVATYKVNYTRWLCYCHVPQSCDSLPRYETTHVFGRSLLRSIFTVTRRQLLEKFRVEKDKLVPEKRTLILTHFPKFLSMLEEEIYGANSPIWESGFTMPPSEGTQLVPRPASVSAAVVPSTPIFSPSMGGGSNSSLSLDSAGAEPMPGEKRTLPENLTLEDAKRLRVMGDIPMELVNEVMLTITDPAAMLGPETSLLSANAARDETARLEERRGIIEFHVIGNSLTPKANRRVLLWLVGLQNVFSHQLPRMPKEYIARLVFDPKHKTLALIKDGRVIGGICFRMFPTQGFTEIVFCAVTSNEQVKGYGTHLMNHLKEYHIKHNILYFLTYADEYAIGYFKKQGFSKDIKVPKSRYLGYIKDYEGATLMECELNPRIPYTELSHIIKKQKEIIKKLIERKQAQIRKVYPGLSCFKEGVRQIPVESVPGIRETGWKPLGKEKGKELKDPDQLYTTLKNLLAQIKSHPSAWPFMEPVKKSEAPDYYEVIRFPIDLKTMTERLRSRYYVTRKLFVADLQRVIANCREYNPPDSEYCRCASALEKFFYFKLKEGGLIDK
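Free CoA generated was detected with ThioGlo1 (50uM) fluorescence at Ex340nm/Em540nm, read immediately and after 20 min at room temperature. Enzyme, 20 nM in HEPES pH 7.5 buffer, saw compounds 15 min before adding 75uM H3(1-25) peptide and 70uM acetyl-CoA.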
HP1b chromo inh = HP1-beta chromodomain-methylated histone interaction inhibition; 390,000 tested, 0.56% active; AlphaScreen HP1-beta / biotin-H3K9me3 peptide binding; AID 540317; P83916; Potency, µM (highest dose often 114 µM), for the others: top-dose activity change, negative = inhibition, actives largely listed as inhibitors; further: potency means the concentration at half of the fitted maximal effect; nearly all actives have a fitted effect of over 70% in size
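HP1-beta protein (50 nM final) preincubated 30 min at room temperature with biotinylated H3(1-18)K9me3 peptide (50 nM) in PBS pH 7.4, 0.01% Tween-20, then compound added for 30 min. AlphaScreen streptavidin donor/nickel chelate acceptor beads (10 ug/mL final), 30 min dark, luminescence read.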
* marks the source's active call; other numbers are inactive results; u = inconclusive; x = no result shown; [ ] = another dose, or the depositor's remark. Unless noted, the call rests on the fitted dose curve; in most records, active means well fitted curve in the direction sought with a large enough effect; inconclusive means small, poorly fitted or top-dose-only effect, or another doubt; inactive means no such curve, though single readings can be large; an effect the other way counts as inactive or inconclusive.

SMILES | PI5P4Ka inh | JMJD2A Tudor inh | BAZ2B block | PLK1 PBD inh | KAT2A inh | HP1b chromo inh
CCC(C)NS(=O)(=O)c1ccc(N2CCCCS2(=O)=O)cc1 (stereo not drawn) | x | -11% | 22% | x | -1% | 52%
Cc1cnc(CN(C)Cc2nc(Cc3cccc(C(F)(F)F)c3)no2)[nH]1 | -1 | -7% | -21% | -12% | 8% | 32%
Cc1cn2c(=O)cc(COc3ccccc3NC(=O)c3ccco3)nc2s1 | x | -15% | 2% | x | 1% | 28%
O=S1(=O)N=C(N/N=C/c2ccccn2)c2ccccc21 | -11 | 79µM* | 35µM* | 4% | -5% | 35%
Cc1ccc(-c2nn(CCC#N)cc2C=C(C#N)C#N)cc1 | x | -5% | -3% | -6% | -6% | 38%
OCC1(CCOc2ccccc2)CCN(Cc2ccc(OC(F)F)cc2)CC1 | -1 | -8% | -12% | -19% | -7% | 14%
COc1ccc2nc(N3CCCC3)c(C#N)cc2c1 | x | 63% | 85% | 17µM* | -7% | 142%
CCCCn1nnc(NC(=S)NC(=O)c2cccs2)n1 | -10 | u | -3% | -22% | -12% | -27%
Cn1ncc2c(=S)nc(Cl)[nH]c21 | u | 22µM* | x | 27µM* | x | -36%
COc1ccccc1Nc1nc(-c2ccc3c(c2)NC(=O)CO3)cs1 | 1 | -21% | -30% | -8% | -4% | 33%
Cc1ccc(C([O-])=C(C(=S)NCc2ccccc2)[n+]2cccc(CO)c2)cc1[N+](=O)[O-] | -7 | u | x | u | x | -16%
CCOC(=O)N1CCC(NC(=O)CS(=O)(=O)Cc2nc(-c3ccc(OC)cc3)oc2C)CC1 | 0 | u | -15% | 21µM* | 4% | 11%
Cc1noc(C)c1CSCC(=O)OCc1nnc(-c2ccc([N+](=O)[O-])cc2)o1 | u | -30% | x | -7% | -8% | 1%
CC(=O)NCCc1nc2ccccc2n1CCc1ccccc1 | 2 | -13% | 6% | -15% | -4% | 33%
CC(C)(C)C1=CC(=O)C(=O)C(C(C)(C)C)=C1 | u | 18µM* | 28µM* | 3.8µM* | u | u
N#Cc1cc([N+](=O)[O-])ccc1NC(=O)CSc1n[nH]c(=O)n1C1CC1 | -1 | 0% | 3% | -7% | 1% | 42%
Cc1cc(C)cc(-n2ccnc2SCC(=O)Nc2ccccc2F)c1 | x | u | 28µM* | x | -4% | u
COC(=O)[C@]12CCCCC=C1N(CCC1=CCCCC1)C(=O)[C@H](CC(=O)N1CCC(c3ccccc3)CC1)C2 | 1 | x | x | -2% | x | x
Cc1ccc(N(C(=O)Cn2nnc3ccccc32)C(C(=O)NCc2ccco2)c2ccc(C)o2)cc1 (stereo not drawn) | 1 | -12% | -37% | -6% | -9% | 5%
C=CCn1c(=O)c2ccccc2n2c(SCC(=O)c3ccccc3)nnc12 | -19 | -11%[11.4 µM] | 1% | 24µM* | -14% | -19%
COc1ccc(-c2cc(-c3cc(OC)ccc3O)[nH]n2)cc1 | -25 | 28µM* | u | 6.7µM* | 0% | u
CCCC(=O)Nc1ccc(C(=O)NNC(=S)NC(=O)c2cccs2)cc1 | x | -24% | 1% | -19% | -9% | 29%
COC(=O)CC1=NN(c2ccccc2)C(=O)/C1=C\c1ccc(OC)cc1 | -5 | -30% | u | 2.7µM* | -20% | -10%
Cc1cccc(C(=O)n2c(=S)nc3ccccn32)c1 | u | -16% | 1% | 24µM* | -7%[0.501 µM] | -45%
C/C(=N\OCc1nc2ccccc2c(=O)n1/N=C/c1cc(C)cc([N+](=O)[O-])c1O)c1ccccc1 | 0 | -4% | 7.9µM* | -2% | -19% | 33%
SMILES | PI5P4Ka inh | JMJD2A Tudor inh | BAZ2B block | PLK1 PBD inh | KAT2A inh | HP1b chromo inh
O=C1[C@@H]2C(c3cccnc3)=NO[C@@H]2C(=O)N1c1ccc2ccccc2c1 | -21 | 79µM* | -9% | u | -16% | u
Fc1ccc(Br)cc1/C=N/N1CCN(c2ccccc2)CC1 | 20 | u | u | -1% | -6% | -18%
CCOC(=O)C1=CCN(S(=O)(=O)c2cccc(Cl)c2)C1c1ccc(Br)cc1 (stereo not drawn) | 15 | x | x | -3% | x | x
Cc1ccc(C(=O)NCC(c2cccnc2)N2CCc3ccccc32)cc1C (stereo not drawn) | x | u | u | x | -7% | -16%
O=C(N/N=C/c1c(O)ccc2ccccc12)c1ccc[n+](CCO)c1 | -1 | 28µM* | 13µM* | 4% | -7% | 27%
O=C(O)COc1ccccc1/C=N/NC(=O)CSc1nc2ccccc2c(=O)n1-c1ccc(Cl)cc1 | -12 | u | 56µM* | -17% | -30% | 15%
COc1cc(/C=C2\C(=O)NN(c3ccc(C)cc3)C2=O)cc([N+](=O)[O-])c1O | -54* | u | 40µM* | u | -9% | u
CCn1c(SCC(=O)N/N=C/c2ccccc2OCC(=O)O)nnc1-c1ccc(OC)cc1 | -1 | -18% | 56µM* | -9% | -4% | -7%
O=C(CCCSc1ccccc1)Nc1ccc(Cl)c(S(=O)(=O)N2CCOCC2)c1 | -1 | -32% | 7% | -3% | -7% | 10%
COc1ccc(S(=O)(=O)N(CCc2ccccc2)CC(=O)Nc2cc(C)cc(C)c2)cc1OC | x | -28% | -15% | x | -10% | 6%
CCCCCCc1c(O)nc(SCC(=O)O)[nH]c1=O | -19 | -24% | u | -5% | -7% | 23%
CC(=O)C1=C(C)NC(SCC(=O)c2ccc(Cl)cc2)=C(C#N)C1CC(C)C (stereo not drawn) | 2 | u | u | -26% | -14% | 38%
CCCCSc1nc(C(=O)O)cc(=O)[nH]1 | -6 | 40µM* | -2% | 2% | 0% | 40%
CCC(=O)c1ccc(OCC(=O)OC(C)C(=O)NCc2ccc3c(c2)OCO3)cc1 (stereo not drawn) | -4 | 1% | 6% | -3% | -26% | 33%
CC1=C(C(=O)OCc2ccccc2)C(c2ccc(C#N)cc2)NC(=O)N1CCCC(=O)O (stereo not drawn) | -90* | -9% | -6% | 1% | -1% | 46%
CC(=O)C(=Nc1ccc(Cl)cc1Cl)NNc1cccc(Cl)c1 | -1 | 56µM* | 14µM* | -2% | -7% | u
CN(C(=O)c1ccc(C#N)cc1)c1nnc(-c2cnccn2)s1 | -4 | -8% | -5% | -3% | -8% | 36%
COC(=O)c1c(-c2cccs2)csc1NC(=O)c1ccc(Br)cc1 | x | -11% | -7% | x | u | 6%
Cc1ccc(-c2nnc(SCc3ccccc3F)o2)cc1 | x | 72% | 189% | 21µM* | -1% | 77%
COC(=O)c1ccc(CSc2nnc(C)s2)cc1 | -51* | u | -7% | 3.4µM* | -11% | -7%
CN1C(=O)/C(=C/c2ccc(O)c([N+](=O)[O-])c2)NC1=S | -56* | -32% | u | -2% | -2% | 2%
